An excerpt weighted towards active compounds, which were near 6.8% of everything screened.
C diff HTS: blocks growth of Clostridium difficile; Clostridium difficile clinical isolate growth, OD600, 24 h; active compounds read low; growth activity, negative = inhibition, % at 16 µg/mL (by protocol); 0.25% of 86,000 active;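 active means mean growth activity at or below -80% and every replicate also at or below -80%; inconclusive means mean at or below -80% but some replicate above -80%; inactive means mean growth activity above -80%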;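 further: 0% = DMSO wells and -100% = levofloxacin 16 µg/mL wells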
T cruzi growth-1: inhibitors of T. cruzi proliferation; T. cruzi beta-gal in NIH3T3, GalScreen luminescence, 90 h; inhibition, % at 8.34 µM; 5.9% of 77,000 active; AID 624255;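 active means mean inhibition above about 93%, with at least 55% of replicates each passing it, limit read from the data, passing the limit was not always enough; inconclusive means only one of those two conditions holds; inactive means neither condition holds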
Pf Dd2 inh: P. falciparum Dd2 growth inhibition; SYBR Green, 72 h; active compounds read low; activity change, % at 10 µM; 2.3% of 94,000 active; AID 1159554; in the data active means activity change below about -80%; inconclusive means no clear call, values can overlap the other calls
T cruzi growth-2: blocks T. cruzi growth in NIH3T3 host cells | shares compounds with T cruzi growth-1 | T. cruzi beta-gal in NIH3T3, GalScreen luminescence, 90 h | inhibition, % at 8.35 µM | 72% of 5,600 active;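 active means mean replicate inhibition above about 95% and at least 55% of replicates individually reaching it, limit read from the data; inconclusive means only one of the two criteria is met; inactive means neither criterion is met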
T cruzi growth-3: inhibitors of T. cruzi proliferation; shares compounds with T cruzi growth-1; T. cruzi beta-gal in NIH3T3, GalScreen luminescence, 90 h; inhibition, % at 2.09 µM; 21% of 5,600 active;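 active means mean inhibition above about 95%, with at least 55% of replicates also reaching it, limit read from the data; inconclusive means meets just one of the two conditions; inactive means meets neither condition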;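 further: plate controls were neutral control median for no effect and positive control median for full effect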
NIH3T3 tox: NIH/3T3 (mouse) viability loss | AID 651742 | NIH/3T3 viability, CellTiter-Glo ATP luminescence, 90 h | shares compounds with T cruzi growth-1 | cytotoxicity (signal decrease), % at 8.35 µM | 14% of 5,600 active;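 active means mean signal decrease across replicates above about 35% based on untreated-well scatter, with enough replicates individually passing, limit read from the data; inconclusive means no rule stated though some were filed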;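 further: 0% = median of neutral control wells and 100% = median of positive control wells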
3T3 cytotox 2: cytotoxicity in mouse NIH/3T3 fibroblasts | inhibition, % at 24.9 µM | shares compounds with T cruzi growth-1 | NIH/3T3 viability, CellTiter-Glo ATP luminescence, 90 h | 56% of 5,600 active;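 active means mean loss of cell viability signal at or above a set limit, and enough replicates individually reaching it; inconclusive means meets only the mean limit or only the replicate share; inactive means meets neither condition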;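 further: 0% = median of neutral control wells and 100% = median of positive control wells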
* marks the source's active call; other numbers are inactive results; ? = inconclusive; . = not tested or not shown.

SMILES | C diff HTS | T cruzi growth-1 | Pf Dd2 inh | T cruzi growth-2 | T cruzi growth-3 | NIH3T3 tox | 3T3 cytotox 2
O=C(NC1CCCC1)N1CCCCN2[C@H](CO)[C@@H](c3ccc(/C=C/c4ccccc4)cc3)[C@H]2C1 | 2 | 57 | -29 | . | . | . | .
O=C(C[C@H]1C[C@H]2c3cc(NC(=O)C4CCC4)ccc3O[C@H]2[C@H](CO)O1)NCc1cccnc1 | -3 | 35 | -16 | . | . | . | .
C[C@@H]1CN([C@H](C)CO)C(=O)c2cc(NC(=O)Cc3ccccc3)ccc2O[C@H]1CN(C)Cc1ccc(Oc2ccccc2)cc1 | . | 15 | 64 | . | . | . | .
C[C@@H]1CN([C@H](C)CO)S(=O)(=O)c2ccc(-c3ccccc3)cc2O[C@H]1CN(C)C(=O)Nc1ccccc1F | . | 3 | -45 | . | . | . | .
Cc1ccc(S(=O)(=O)N2CC[C@@H]3[C@H](CO)Nc4ccc(Br)cc4[C@@H]32)cc1 | -19 | ? | 29 | 109* | 15 | 15 | 33*
OC[C@@H]1[C@H](c2ccc(C#Cc3ccccc3F)cc2)[C@@H]2CN(Cc3cncnc3)CCCCN12 | -6 | 107* | -23 | 107* | 87 | 47* | 104*
COc1ccc(S(=O)(=O)N(C)C[C@@H]2Oc3c(NS(=O)(=O)c4ccc(C)cc4)cccc3C(=O)N([C@@H](C)CO)C[C@@H]2C)cc1 | 1 | . | -19 | . | . | . | .
CCC(=O)Nc1ccc2c(c1)OC[C@H](C)N(C(=O)c1ccc(F)cc1)C[C@@H](C)[C@@H](OC)CN(C)C2=O | . | 104* | 4 | -12 | 1 | -5 | -2
COc1ccc(C#Cc2ccc3c(c2)[C@H]2[C@H](CCN2C(=O)CC2CC2)[C@H](CO)N3)cc1 | -8 | ? | -22 | 98* | 52 | 6 | 21
CCCC(=O)Nc1ccc2c(c1)OC[C@H](C)N(C(=O)CC)C[C@@H](C)[C@H](OC)CN(C)C2=O | . | -3 | -5 | . | . | . | .
COc1ccc(CN(C)C[C@H]2OCCCC[C@H](C)Oc3ccc(NC(=O)CCCN(C)C)cc3C(=O)N([C@H](C)CO)C[C@H]2C)cc1 | -1 | -16 | -36 | . | . | . | .
C[C@H](CO)N1C[C@H](C)[C@H](CN(C)C)Oc2cc(C#Cc3cccnc3)ccc2S1(=O)=O | 3 | -42 | -7 | . | . | . | .
CCCC#Cc1ccc([C@@H]2[C@@H](CO)N3CCCCN(S(=O)(=O)c4ccccc4C)C[C@H]23)cc1 | 43 | 119* | -55 | 105* | ? | 14 | 106*
C[C@@H]1CN([C@H](C)CO)C(=O)c2cc(-c3ccc(F)cc3)cnc2O[C@H]1CN(C)C(=O)Cc1ccccc1 | 1 | 21 | 5 | . | . | . | .
COc1ccccc1C#Cc1ccc([C@@H]2[C@H](C#N)N(C(=O)C3CCCC3)[C@H]2CO)cc1 | -6 | . | -79 | . | . | . | .
CNC(=O)C[C@@H]1CC[C@@H]2[C@@H](COc3ccc(NC(=O)C(C)C)cc3C(=O)N2C)O1 | 1 | -12 | -3 | . | . | . | .
COc1ccc(S(=O)(=O)Nc2ccc3c(c2)C(=O)N([C@@H](C)CO)C[C@@H](C)[C@H](CN(C)CC2CC2)OCCCC[C@H](C)O3)cc1 | -6 | 17 | -41 | . | . | . | .
C[C@H](CO)N1C[C@H](C)[C@@H](CN(C)Cc2ccc(C(F)(F)F)cc2)Oc2ccc(NC(=O)Cc3ccccc3)cc2CC1=O | 7 | 106* | -20 | 95 | 101* | -1 | 104*
CO[C@@H]1CN(C)C(=O)c2cc(NS(C)(=O)=O)ccc2OC[C@H](C)N(C(=O)C2CCC2)C[C@H]1C | . | -9 | 22 | . | . | . | .
C[C@@H]1CN([C@@H](C)CO)C(=O)c2cc(NS(=O)(=O)c3ccccc3)ccc2O[C@@H]1CN(C)Cc1ccc2c(c1)OCO2 | 2 | 102* | -2 | -31 | 11 | -5 | 18
C[C@H](CO)N1C[C@H](C)[C@H](CN(C)Cc2ccc(C(=O)Nc3ccccc3N)cc2)Oc2c(NC(=O)c3ccncc3)cccc2C1=O | -3 | ? | 6 | 105* | 83 | 5 | ?
COCC#Cc1ccc([C@@H]2[C@H]3CN(S(=O)(=O)c4ccccc4C)CCCCN3[C@H]2CO)cc1 | 2 | 94 | 7 | . | . | . | .
O=C(Nc1ccc(F)cc1)N1C[C@@H]2[C@H](c3ccccc31)[C@H](CO)N2C(=O)c1ccccc1 | 2 | 51 | 4 | . | . | . | .
C/C=C/c1ccc([C@H]2[C@@H](CO)N(C(=O)CC)C23CN(S(=O)(=O)CC)C3)cc1 | -5 | . | -9 | . | . | . | .
CS(=O)(=O)Nc1ccc2c(c1)[C@H]1C[C@@H](CC(=O)NCc3ccncc3)O[C@@H](CO)[C@H]1O2 | 0 | 107* | 19 | -2 | -12 | -3 | -4
SMILES | C diff HTS | T cruzi growth-1 | Pf Dd2 inh | T cruzi growth-2 | T cruzi growth-3 | NIH3T3 tox | 3T3 cytotox 2
COc1ccccc1C#Cc1ccc([C@H]2[C@H]3CN(CCC(F)(F)F)CCCCN3[C@H]2CO)cc1 | 15 | 43 | -36 | . | . | . | .
CC(=O)N(C)C[C@@H]1Oc2cc(-c3ccc(F)cc3)ccc2S(=O)(=O)N([C@H](C)CO)C[C@H]1C | 6 | -2 | 0 | . | . | . | .
CO[C@@H]1CN(C)C(=O)c2cc(NC(=O)c3nc4ccccc4s3)ccc2OC[C@@H](C)N(Cc2cccnc2)C[C@H]1C | . | . | -75 | . | . | . | .
C[C@@H]1CN([C@@H](C)CO)S(=O)(=O)c2ccc(C#Cc3cccc(F)c3)cc2O[C@@H]1CN(C)S(=O)(=O)c1cn(C)cn1 | -3 | 94 | -17 | . | . | . | .
C[C@H]1CN([C@@H](C)CO)C(=O)c2cc(C#CCc3ccccc3)cnc2O[C@H]1CN(C)Cc1cccc(F)c1 | . | 18 | -43 | . | . | . | .
C[C@H](O)C#Cc1ccc([C@H]2[C@H](CO)N3CCCCN(C(=O)c4ccncc4)C[C@@H]23)cc1 | -8 | -23 | -13 | . | . | . | .
CCc1cnc(N2[C@H](CO)[C@@H](c3ccc(C#Cc4ccccc4F)cc3)[C@@H]2C#N)s1 | 15 | 103* | -40 | 96* | 111* | -16 | 85*
COc1ccc(C#Cc2ccc3c(c2)[C@H]2[C@H](CCN2C(=O)c2ccncc2)[C@H](CO)N3)cc1 | 53 | 101* | -60 | 107* | 61 | 26 | 38*
CCCNC(=O)Nc1ccc2c(c1)C(=O)N(C)C[C@H](OC)[C@H](C)CN(C(=O)c1ccccc1F)[C@H](C)CO2 | . | 14 | -1 | . | . | . | .
COc1ccc2c3c([nH]c2c1)[C@H](CO)N(Cc1nccs1)CC31CN(C(=O)C2CCCC2)C1 | 4 | . | -28 | . | . | . | .
Cc1ccc(S(=O)(=O)N(C)C[C@@H]2OCCCC[C@@H](C)Oc3ccc(NC(=O)Nc4ccc(F)cc4)cc3C(=O)N([C@@H](C)CO)C[C@H]2C)cc1 | . | . | -59 | . | . | . | .
CC(C)CC#Cc1ccc2c(c1)O[C@H](CN(C)C(=O)c1ccccc1F)[C@H](C)CN([C@H](C)CO)S2(=O)=O | 5 | 105* | -71 | 105* | 75 | ? | 104*

Compound activity: PubChem BioAssay, Broad Institute
